The record followed here is ChEMBL document CHEMBL3988442, “University of Dundee, Small-Polar-MMV Screening Library” (2021).

Structures are written as SMILES. For some of these results: Entries with a potency or affinity are not part of this list.

What all share (design): scale not given: direction of the effect not stated beside the values
Test [1] addresses Protein translocase subunit SecA (Escherichia coli (strain K12)) (UniProt P10408). Nature of the test: Assay to Identify E. coli SecA ATPase Inhibitors. Conditions: 30 µM. It is filed as functional.
Test [2] deals with T1, Ubiquitin-activating enzyme e1, putative (Leishmania donovani (strain BPK282A1)) (UniProt E9BSI1).
T1 sequence (whole entry): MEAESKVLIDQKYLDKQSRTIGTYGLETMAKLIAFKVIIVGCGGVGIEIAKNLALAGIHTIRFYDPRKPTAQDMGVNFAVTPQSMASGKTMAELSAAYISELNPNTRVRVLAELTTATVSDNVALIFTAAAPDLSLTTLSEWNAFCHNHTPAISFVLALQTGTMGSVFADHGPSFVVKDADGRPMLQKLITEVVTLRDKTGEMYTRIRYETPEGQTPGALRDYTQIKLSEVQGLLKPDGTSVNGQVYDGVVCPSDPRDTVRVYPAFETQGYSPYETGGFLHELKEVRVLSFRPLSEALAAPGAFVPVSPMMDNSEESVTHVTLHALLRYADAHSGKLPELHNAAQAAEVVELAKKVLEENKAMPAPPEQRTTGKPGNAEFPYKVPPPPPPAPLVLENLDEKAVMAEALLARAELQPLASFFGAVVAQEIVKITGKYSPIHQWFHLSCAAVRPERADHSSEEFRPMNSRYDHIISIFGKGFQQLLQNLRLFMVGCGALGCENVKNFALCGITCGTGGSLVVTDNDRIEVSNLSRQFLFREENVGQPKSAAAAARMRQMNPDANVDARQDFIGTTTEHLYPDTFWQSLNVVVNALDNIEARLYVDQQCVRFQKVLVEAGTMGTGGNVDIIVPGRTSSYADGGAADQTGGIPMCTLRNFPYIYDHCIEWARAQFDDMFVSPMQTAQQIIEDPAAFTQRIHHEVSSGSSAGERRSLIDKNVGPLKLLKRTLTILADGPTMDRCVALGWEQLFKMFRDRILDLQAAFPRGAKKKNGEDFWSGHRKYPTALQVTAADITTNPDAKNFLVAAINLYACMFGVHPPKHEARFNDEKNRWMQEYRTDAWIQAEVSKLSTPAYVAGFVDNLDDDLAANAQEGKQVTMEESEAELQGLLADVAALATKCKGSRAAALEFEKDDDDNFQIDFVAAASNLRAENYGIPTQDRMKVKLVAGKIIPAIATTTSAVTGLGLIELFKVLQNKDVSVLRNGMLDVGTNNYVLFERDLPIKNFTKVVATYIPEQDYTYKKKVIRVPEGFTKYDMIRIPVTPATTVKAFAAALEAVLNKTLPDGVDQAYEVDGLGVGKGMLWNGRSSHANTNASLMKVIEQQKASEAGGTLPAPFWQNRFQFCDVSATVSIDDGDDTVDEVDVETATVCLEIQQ
Nature of the test: Leishmania donovani Ubiquitin Activating Enzyme (LdE1). The class given is functional. Conditions: 30 µM.

For test [3], the target named is AMP-activated protein kinase, AMPK (Homo sapiens) (UniProt P54646+O43741+P54619+Q9UGJ0+Q9Y478+Q13131+Q9UGI9). Nature of the test: AMP-dependent Kinase enzyme assay. An in vitro enzyme assay that detects ADP turnover that is directly proportional to AMPK activity. This uses naive AMPK that is activated during the assay with MK-8722. It is filed as functional. Conditions: 30 µM.

Test [4] addresses Sialic acid-binding Ig-like lectin 9 (Homo sapiens) (UniProt Q9Y336). Nature of the test: Hs-Siglec9 ALPHAscreen SOP 20170721. Particulars: 10 µM.
The test system of another test is Trypanosoma cruzi. Nature of the test: Trypanosoma cruzi phosphomannomutase and mannose-1-phosphate guanylyltransferase assay. Conditions: 10 µM. The class given is functional.
Test [5] has as its target T2, Arginase-2, mitochondrial (Homo sapiens) (UniProt P78540).
T2 sequence (whole entry): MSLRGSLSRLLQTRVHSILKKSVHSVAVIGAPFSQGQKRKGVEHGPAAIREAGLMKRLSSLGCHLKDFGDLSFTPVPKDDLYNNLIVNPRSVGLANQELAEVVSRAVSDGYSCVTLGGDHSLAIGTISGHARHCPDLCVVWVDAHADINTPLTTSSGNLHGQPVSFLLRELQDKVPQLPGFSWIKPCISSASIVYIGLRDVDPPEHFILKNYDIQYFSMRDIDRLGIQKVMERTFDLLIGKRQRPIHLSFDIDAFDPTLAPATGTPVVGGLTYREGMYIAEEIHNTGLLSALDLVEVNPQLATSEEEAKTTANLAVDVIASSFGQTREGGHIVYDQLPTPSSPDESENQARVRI
Nature of the test: in vitro enzyme assay to detect the production of urea directly proportional to the activity of Arginase II. Also: in the data most compounds retested in dose-response had high values. The class given is functional. Conditions: 33.3 µM.

In test [6] the target is T3, Proteasome subunit beta (Trypanosoma cruzi) (UniProt O96673).
T3 sequence (whole entry): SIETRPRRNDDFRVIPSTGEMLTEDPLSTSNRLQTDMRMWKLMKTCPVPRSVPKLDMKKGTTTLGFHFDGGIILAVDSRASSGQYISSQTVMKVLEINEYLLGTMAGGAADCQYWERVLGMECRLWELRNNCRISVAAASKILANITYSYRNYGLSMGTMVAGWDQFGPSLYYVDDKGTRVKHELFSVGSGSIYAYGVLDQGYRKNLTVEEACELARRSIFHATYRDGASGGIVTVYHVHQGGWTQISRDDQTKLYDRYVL
The test is described as follows: Trypanosoma cruzi proteasome chymotrypsin-like activity (TcProtChymo) assay. Also: in the data most compounds retested in dose-response had high values. The class given is functional. Conditions: 9.37 µM.

Another test is filed under the species Homo sapiens. The test is described as follows: To identify inhibition of the IFN signalling (Jak-Stat) pathway via expression of an eGFP reporter gene under the control of an IFN-stimulated response element (ISRE) containing MxA promoter. The class given is functional. Particulars: 30 µM.
For test [7], the target named is T4, Tyrosyl-tRNA synthetase, putative (Trypanosoma cruzi (strain CL Brener)) (UniProt Q4DSP6).
T4 sequence (whole entry): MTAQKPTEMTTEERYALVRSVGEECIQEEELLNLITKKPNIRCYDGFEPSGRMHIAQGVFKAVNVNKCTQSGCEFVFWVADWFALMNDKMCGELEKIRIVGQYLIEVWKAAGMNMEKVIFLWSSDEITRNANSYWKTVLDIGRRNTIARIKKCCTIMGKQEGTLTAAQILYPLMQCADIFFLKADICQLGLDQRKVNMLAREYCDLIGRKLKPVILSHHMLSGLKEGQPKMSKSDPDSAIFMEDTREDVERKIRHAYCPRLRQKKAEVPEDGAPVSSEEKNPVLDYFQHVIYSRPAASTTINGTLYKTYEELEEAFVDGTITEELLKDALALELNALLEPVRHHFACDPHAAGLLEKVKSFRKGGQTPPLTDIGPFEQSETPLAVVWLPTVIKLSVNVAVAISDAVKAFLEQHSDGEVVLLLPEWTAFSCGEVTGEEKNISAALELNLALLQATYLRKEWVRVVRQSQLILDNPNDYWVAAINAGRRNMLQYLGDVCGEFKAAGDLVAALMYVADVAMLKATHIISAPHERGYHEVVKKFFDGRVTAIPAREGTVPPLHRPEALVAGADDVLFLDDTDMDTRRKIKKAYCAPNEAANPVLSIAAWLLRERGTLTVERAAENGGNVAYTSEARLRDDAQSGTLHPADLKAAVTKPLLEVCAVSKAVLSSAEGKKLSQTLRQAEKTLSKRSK
Nature of the test: Trypanosoma cruzi tyrosyl tRNA synthetase (TcYRS) _High Tyrosine SOP. Also: in the data most compounds retested in dose-response had high values. It is filed as functional. Particulars: 30 µM.

Test [8] has as its target T4, Tyrosyl-tRNA synthetase, putative (Trypanosoma cruzi (strain CL Brener)). The test is described as follows: Trypanosoma cruzi tyrosyl tRNA synthetase (TcYRS) SOP. It is filed as functional. Particulars: 30 µM.
In test [9] the target is Chromo domain-containing protein 1 (Saccharomyces cerevisiae (strain ATCC 204508 / S288c) (Baker's yeast)) (UniProt P32657). Nature of the test: ScCHD-1 Enzyme Inhibition Assay. Also: in the data most compounds retested in dose-response had high values. The class given is functional. Particulars: 30 µM.
Sequence of Chromo domain-containing protein 1 (Saccharomyces cerevisiae (strain ATCC 204508 / S288c) (Baker's yeast)) (P32657 whole entry, the tested form may be a part): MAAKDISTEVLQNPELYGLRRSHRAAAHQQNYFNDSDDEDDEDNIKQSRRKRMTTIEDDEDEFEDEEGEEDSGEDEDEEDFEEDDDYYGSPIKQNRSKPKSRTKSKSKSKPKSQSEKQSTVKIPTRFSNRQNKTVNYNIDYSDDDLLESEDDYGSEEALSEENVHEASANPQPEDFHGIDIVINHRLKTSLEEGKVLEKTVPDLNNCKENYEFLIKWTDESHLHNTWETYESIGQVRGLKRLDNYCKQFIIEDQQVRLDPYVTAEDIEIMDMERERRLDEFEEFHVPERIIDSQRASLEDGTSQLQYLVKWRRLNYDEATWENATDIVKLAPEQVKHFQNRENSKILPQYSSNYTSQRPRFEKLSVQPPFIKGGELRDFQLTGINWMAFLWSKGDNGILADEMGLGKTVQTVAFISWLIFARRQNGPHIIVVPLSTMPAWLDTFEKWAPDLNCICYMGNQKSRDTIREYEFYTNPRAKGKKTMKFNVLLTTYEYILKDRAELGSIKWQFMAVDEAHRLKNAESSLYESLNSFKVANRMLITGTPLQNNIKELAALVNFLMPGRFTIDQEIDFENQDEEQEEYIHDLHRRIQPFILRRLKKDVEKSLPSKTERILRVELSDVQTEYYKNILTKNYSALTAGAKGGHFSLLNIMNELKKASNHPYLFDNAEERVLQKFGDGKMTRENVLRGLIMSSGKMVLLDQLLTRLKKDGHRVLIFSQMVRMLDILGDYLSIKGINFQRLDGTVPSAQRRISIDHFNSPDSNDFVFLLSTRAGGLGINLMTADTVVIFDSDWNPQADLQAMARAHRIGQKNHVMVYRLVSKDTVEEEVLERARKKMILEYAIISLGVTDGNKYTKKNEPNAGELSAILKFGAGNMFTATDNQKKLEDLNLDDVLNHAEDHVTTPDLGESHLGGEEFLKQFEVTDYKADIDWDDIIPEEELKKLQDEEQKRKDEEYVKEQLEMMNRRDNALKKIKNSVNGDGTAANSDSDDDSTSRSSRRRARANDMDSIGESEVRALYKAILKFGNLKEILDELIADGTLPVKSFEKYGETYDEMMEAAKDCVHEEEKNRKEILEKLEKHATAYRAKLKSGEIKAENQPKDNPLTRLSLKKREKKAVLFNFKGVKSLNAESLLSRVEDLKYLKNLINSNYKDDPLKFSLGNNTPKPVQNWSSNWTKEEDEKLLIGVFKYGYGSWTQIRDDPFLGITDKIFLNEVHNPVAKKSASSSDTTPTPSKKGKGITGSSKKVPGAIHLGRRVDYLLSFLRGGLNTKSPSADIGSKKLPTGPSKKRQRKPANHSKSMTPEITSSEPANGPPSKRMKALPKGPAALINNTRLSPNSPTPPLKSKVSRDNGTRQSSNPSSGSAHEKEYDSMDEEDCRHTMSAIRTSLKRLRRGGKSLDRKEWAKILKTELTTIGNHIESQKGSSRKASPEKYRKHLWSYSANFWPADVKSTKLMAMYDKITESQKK

Sequence of Sialic acid-binding Ig-like lectin 9 (Homo sapiens) (Q9Y336 whole entry): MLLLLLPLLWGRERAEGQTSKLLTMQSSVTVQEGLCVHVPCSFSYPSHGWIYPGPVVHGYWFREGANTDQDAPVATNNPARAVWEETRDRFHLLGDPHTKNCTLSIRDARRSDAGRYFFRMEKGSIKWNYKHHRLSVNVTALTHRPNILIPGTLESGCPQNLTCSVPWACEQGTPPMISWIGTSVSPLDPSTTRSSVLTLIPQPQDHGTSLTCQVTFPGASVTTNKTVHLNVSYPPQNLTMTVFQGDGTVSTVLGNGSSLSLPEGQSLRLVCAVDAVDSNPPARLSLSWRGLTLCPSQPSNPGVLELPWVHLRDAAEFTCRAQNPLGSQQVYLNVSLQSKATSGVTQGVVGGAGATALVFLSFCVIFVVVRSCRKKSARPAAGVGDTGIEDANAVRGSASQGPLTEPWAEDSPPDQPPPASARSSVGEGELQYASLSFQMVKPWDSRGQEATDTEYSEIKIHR
Sequence of Protein translocase subunit SecA (Escherichia coli (strain K12)) (P10408 whole entry): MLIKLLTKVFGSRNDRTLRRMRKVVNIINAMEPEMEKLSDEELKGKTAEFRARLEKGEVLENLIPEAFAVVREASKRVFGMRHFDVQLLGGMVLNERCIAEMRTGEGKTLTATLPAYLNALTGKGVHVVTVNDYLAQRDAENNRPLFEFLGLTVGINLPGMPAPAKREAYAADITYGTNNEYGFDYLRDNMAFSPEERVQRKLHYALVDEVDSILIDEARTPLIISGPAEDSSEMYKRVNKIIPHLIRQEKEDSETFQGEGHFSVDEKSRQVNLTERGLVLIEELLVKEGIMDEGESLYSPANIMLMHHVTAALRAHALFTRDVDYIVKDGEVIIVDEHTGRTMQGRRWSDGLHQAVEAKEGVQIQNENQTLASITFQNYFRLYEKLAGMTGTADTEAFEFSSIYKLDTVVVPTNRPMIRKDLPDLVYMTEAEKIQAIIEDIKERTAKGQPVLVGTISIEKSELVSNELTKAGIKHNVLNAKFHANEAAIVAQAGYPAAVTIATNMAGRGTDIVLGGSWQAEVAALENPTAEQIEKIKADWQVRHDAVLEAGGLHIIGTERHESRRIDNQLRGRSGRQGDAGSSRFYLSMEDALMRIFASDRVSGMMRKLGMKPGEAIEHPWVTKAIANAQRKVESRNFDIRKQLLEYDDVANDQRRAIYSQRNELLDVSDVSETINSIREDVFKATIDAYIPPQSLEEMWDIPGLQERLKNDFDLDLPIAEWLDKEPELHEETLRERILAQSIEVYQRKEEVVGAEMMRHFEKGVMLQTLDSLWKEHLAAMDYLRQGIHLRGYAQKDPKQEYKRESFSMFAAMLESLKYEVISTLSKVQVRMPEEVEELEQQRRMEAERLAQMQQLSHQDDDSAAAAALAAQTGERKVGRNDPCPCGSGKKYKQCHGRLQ

Consider `c1cnn(Cc2cn3c(n2)CN(Cc2nccs2)CC3)c1`, for which the Percent Effect in test [1] was -2.43%; in test [2] it was -36.4%; in test [3], -0.581%; in [4], -1.53%; in the test on Trypanosoma cruzi it was 5.23%; in test [5], 5.81%. Also, the Percent Effect in test [6] was 12.2%; in the test listed under Homo sapiens it was 4.15%; in [7] it was 9.52%; in [8] it was 26.9%; in test [9], -6.74%.
`Cc1nc(CN2CCCC2c2nc(C(C)C)no2)cs1` (stereo unspecified): the Percent Effect was -3.44% in test [1]; 18.1% in test [2]; -18.2% in test [3]; 15.3% in [4]; 3.79% with Trypanosoma cruzi; 5.3% in test [5]. Moreover, the Percent Effect in [6] was 9.47%; in the test filed under Homo sapiens, -11.9%; in test [7], 5.26%; in [8], 12.8%; in test [9], -5.13%.
On to `Cn1cc(CN2CC[C@H]3O[C@H](C(=O)NCc4ccco4)CC[C@H]32)cn1`, for which the Percent Effect in test [1] is -0.286%; in [2] it was 5.33%; in [3] it was -3.22%; in test [4], -1.09%; with Trypanosoma cruzi it was -7.14%; in test [5], -53.2%. Moreover, the Percent Effect in [6] is 6.67%; in the test listed under Homo sapiens, -2.52%; in [7], 1.04%; in test [8], 12.5%; in [9], -5.84%.
For the compound `CC(=O)N1CCC(C(=O)N(C)[C@@H]2CCC[C@@H](N3CCCC3)[C@@H]2O)CC1`, the Percent Effect in test [1] is -6.98%; in [2] it was 20.3%; in [3] it was -7.25%; in [4], -2.3%; with Trypanosoma cruzi, 6.13%; in test [5], -2.09%. The Percent Effect in [6] is 13.4%; in the test listed under Homo sapiens it was 13.2%; in [7] it was 5.38%; in test [8] it was 22.1%; in [9], -22.6%.
With `CNC(=O)C(NC(=O)c1nccn2ccnc12)c1ccc(F)c(F)c1` (stereo unspecified), the Percent Effect in test [1] is -5.39%; in test [2] it was 13.5%; in test [3], -2.95%; in test [4], 5.66%; in the test with Trypanosoma cruzi it was 5.27%; in test [5], 16.2%. For the same compound, the Percent Effect was 19% in test [6]; -10.6% in the test filed under Homo sapiens; 5.94% in test [7]; 15.8% in [8]; 23.6% in test [9].
On to `O=C(C1=CC2(CCNCC2)c2ccccc21)N1CCCC1`, for which the Percent Effect is -0.609% in [1]; 2.67% in [2]; 6.96% in [3]; -3.45% in [4]; -7.53% in the test on Trypanosoma cruzi; -56.1% in test [5]. The Percent Effect was 7.52% in test [6]; -19.8% in the test listed under Homo sapiens; -3.12% in [7]; 2.5% in [8]; -6.64% in test [9].
On to `O=C(NCCCNC(=O)c1cccc(O)c1)Nc1ccc(F)cc1F`, for which the Percent Effect in test [1] is -7.43%; in test [2], 18.4%; in test [3], 7.05%; in [4], -5.18%; in the test with Trypanosoma cruzi it was 2.24%; in test [5], -3.55%. For the same compound, the Percent Effect in [6] was 12.9%; in the test listed under Homo sapiens, 3.94%; in test [7], 2.13%; in test [8], 15.6%; in test [9], -5.87%.
For the compound `O=C(NCCNc1ncccn1)C1CCN(c2ncccn2)CC1`, the Percent Effect was -4.14% in test [1]; 10.8% in test [2]; -3.16% in test [3]; 5.87% in test [4]; 7.71% in the test on Trypanosoma cruzi; -4.62% in test [5]. Moreover, the Percent Effect in [6] is 5.57%; in the test filed under Homo sapiens, 26.3%; in test [7], -10.9%; in test [8] it was 13.4%; in test [9], 1.05%.
As to `COc1ccc(OCc2nc(C(=O)N3CC[C@H](O)[C@@H](O)C3)co2)cc1`, the Percent Effect in test [1] was -5.04%; in test [2], 2.7%; in [3] it was -0.405%; in test [4], 4.91%; in the test with Trypanosoma cruzi it was -3.09%; in test [5], -0.476%. Besides, the Percent Effect was 12.8% in test [6]; -0.834% in the test listed under Homo sapiens; 6.88% in [7]; 12.2% in [8]; -4.44% in test [9].
As to `O=S(=O)(N1CCCCC1)N1CCc2nc(C3CCNCC3)ncc2C1`, the Percent Effect in test [1] was -2.16%; in [2] it was -4.05%; in [3] it was 0.892%; in test [4] it was 4.08%; in the test on Trypanosoma cruzi, -1.78%; in test [5], -3.94%. For the same compound, the Percent Effect is 12.8% in test [6]; 5.01% in the test listed under Homo sapiens; 3.23% in [7]; 1.3% in [8]; -20.6% in test [9].
On to `O=C(C1CCOCC1)N1CCc2ncnc(-c3ccc(F)cc3)c2CC1`, for which the Percent Effect in [1] is -1.29%; in test [2] it was 2.67%; in test [3] it was 4.73%; in test [4], 2.72%; in the test on Trypanosoma cruzi, -1.35%; in test [5], -2.33%. The Percent Effect in [6] was 8.89%; in the test filed under Homo sapiens, -4.53%; in test [7], 0%; in [8], -2.5%; in test [9], -3.02%.
